Screening data deposited in PubChem by National Center for Advancing Translational Sciences (NCATS).
Tau fibril ThT: qHTS for Inhibitors of Tau Fibril Formation, Thioflavin T Binding. recombinant tau K18 P301L, heparin-induced fibrillization, ThT fluorescence. Potency, µM (doses to about 57.4 µM), for inactives: top-dose activity, negative = inhibition, usual class: inhibitors. Microtubule-associated protein tau (Homo sapiens), P10636. 2.1% of 270,000 active; also: potency is read from the fitted curve at half-maximal effect; % is scaled to controls: 0 for no effect and ±100 for the full control effect; nearly all actives have a fitted effect of over 55% in size
Target sequence (P10636 561-689 P618L limits assumed): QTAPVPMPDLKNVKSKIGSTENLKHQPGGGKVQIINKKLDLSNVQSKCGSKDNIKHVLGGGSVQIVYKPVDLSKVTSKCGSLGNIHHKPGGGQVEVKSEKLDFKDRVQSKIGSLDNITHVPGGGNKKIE
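Fibril formation assay: tau K18 P301L at 15 uM with trace Alexa 594 label, heparin inducer 20 uM, pH 7 sodium acetate buffer, 37 C for 6 hr; endpoint ThT signal.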
Tau fluor cs: Counterscreen qHTS for Inhibitors of Tau Fibril Formation, Fluorescence Polarization. AID 1463, 2008. Potency, µM (top dose mostly 57.7 µM), for the others: at the highest dose activity change, negative = decrease. tau K18 P301L Alexa594 fluorescence, heparin fibrillization. 0.93% of 280,000 active; also: potency is read from the fitted curve at half-maximal effect; % is scaled to controls: 0 for no effect and ±100 for the full control effect; nearly all actives have a fitted effect of over 55% in size
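Human K18 P301L tau (15 uM unlabeled plus 0.24 uM Alexa 594-labeled, final) in 100 mM sodium acetate pH 7 was mixed with compound and 20 uM heparin and incubated 6 hr at 37 C.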
Lamin A splicing: qHTS Assay for Modulators of Lamin A Splicing | 0.01% of 200,000 active | Potency, µM (doses to about 46.1 µM), for the others: at the highest dose ratio change, negative = inhibition, hits mostly inhibitors | HeLa LMNA splicing GFP/RFP minigene ratio, 48 h; active = well fitted inhibition curve with a large enough effect in the signal ratio, with a control signal flat, not every such curve was filed as active; inconclusive = small, poorly fitted or top-dose-only effect, or effect the other way, or a change in a side signal; the % refers to the signal ratio; also: potency is read from the fitted curve at half-maximal effect; % is scaled to controls: 0 for no effect and ±100 for the full control effect
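Read-out is the ratio of GFP to DsRed2 object intensity, acquired by 488 nm laser-scanning cytometry on HeLa lamin A-EGFP minigene reporter cells. Compound incubation 48 hrs at 37 °C in Opti-MEM with 2% FBS; DMSO 0.5% final.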
Tau FP inhib: qHTS for Inhibitors of Tau Fibril Formation, Fluorescence Polarization; 0.39% of 280,000 active; AID 1468, 2008; Microtubule-associated protein tau (Homo sapiens), P10636; Potency, µM (titrated, usually from 57.7 µM), without a hit: at the top dose activity, negative = inhibition, hits mostly inhibitors; K18 P301L tau heparin fibrillization, Alexa594 FP, 6 h; also: potency is read from the fitted curve at half-maximal effect; % is scaled to controls: 0 for no effect and ±100 for the full control effect; nearly all actives have a fitted effect of over 55% in size
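Heparin (20 uM) drove fibril formation of recombinant tau K18 P301L, 15 uM unlabeled with 0.24 uM Alexa 594 label, for 6 hr at 37 C in 100 mM sodium acetate pH 7. Fluorescence polarization (555/632 nm) read 1 hr after 30 uM ThT.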
KDM4E inh: qHTS Assay for Inhibitors of Human Jumonji Domain Containing 2E (JMJD2E); Potency, µM (series often up to 57.1 µM), without a hit: at the highest dose activity change, negative = inhibition, most hits filed as inhibitors; Lysine-specific demethylase 4E (Homo sapiens), B2RXH2; 1.6% of 230,000 active; JMJD2E catalytic domain, FDH-coupled NADH fluorescence (FDH is formaldehyde dehydrogenase);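 also: potency is read from the fitted curve at half-maximal effect; 0% = wells with enzyme and -100% = buffer wells without enzyme; nearly all actives have a fitted effect of over 50% in size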
CBFb RUNX1 block: qHTS Assay for Compounds Blocking the Interaction Between CBF-beta and RUNX1 for the Treatment of Acute Myeloid Leukemia. Potency, µM (top dose mostly 59.8 µM), without a hit: top-dose activity, negative = inhibition, actives largely listed as inhibitors. 230,000 tested, under 10 active. AlphaScreen CBFb-His/RUNX1-biotin binding, biochemical. AID 1477, 2009; also: % of control where 0% means no effect
Target sequence (Q01196 whole entry, looked up): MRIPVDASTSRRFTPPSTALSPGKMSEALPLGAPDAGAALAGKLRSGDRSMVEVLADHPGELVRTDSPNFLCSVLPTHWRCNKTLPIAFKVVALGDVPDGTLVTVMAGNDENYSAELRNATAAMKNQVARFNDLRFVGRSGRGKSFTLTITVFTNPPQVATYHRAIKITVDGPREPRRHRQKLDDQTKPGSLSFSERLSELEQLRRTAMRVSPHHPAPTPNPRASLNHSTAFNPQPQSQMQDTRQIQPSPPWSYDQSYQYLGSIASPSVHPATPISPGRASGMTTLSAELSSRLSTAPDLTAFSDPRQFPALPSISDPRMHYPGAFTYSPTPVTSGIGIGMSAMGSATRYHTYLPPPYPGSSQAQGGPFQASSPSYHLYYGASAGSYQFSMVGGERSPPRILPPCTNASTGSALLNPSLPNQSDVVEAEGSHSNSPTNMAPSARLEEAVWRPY
Target sequence (Q13951 whole entry, looked up): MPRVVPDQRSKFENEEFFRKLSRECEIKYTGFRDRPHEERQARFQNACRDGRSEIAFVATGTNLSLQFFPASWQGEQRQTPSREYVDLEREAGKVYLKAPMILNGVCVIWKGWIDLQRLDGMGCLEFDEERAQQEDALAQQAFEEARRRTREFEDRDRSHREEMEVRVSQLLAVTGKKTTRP
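Bead-based AlphaScreen assay; binding partners His-tagged CBF-beta and biotinylated RUNX1 at 30 nM each. Compound exposure 15 min after a 20-min protein preincubation; bead step 90 min; all steps at room temperature.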
Active calls of the source: *; [ ] = dose if it differs, or a comment. Most compounds without a hit are left out; they make up all but 3.2% or so of the library. Unless noted, calls follow the shape of the dose curve; as a rule, active = well fitted curve in the direction sought with a large enough effect; inconclusive = small, poorly fitted or top-dose-only effect, or another doubt; inactive = no such curve, though single readings can be large; an effect the other way counts as inactive or inconclusive.

COc1cc(Nc2nc(SCc3ccccc3F)nc3ccccc23)cc(OC)c1 was read as Tau fibril ThT inconclusive, Tau fluor cs inconclusive, Lamin A splicing inconclusive and Tau FP inhib 7.08µM*.
Screening Cc1cccc(NC(=O)c2nc[nH]c2C(=O)N[C@@H](CC(C)C)C(=O)OCc2ccccc2)c1 returned Tau fibril ThT 9.3%, Tau fluor cs inconclusive, Tau FP inhib 25.1µM*, KDM4E inh -20.4% and CBFb RUNX1 block 10.2%.
Fc1ccc(/C=N/Nc2nnnn2-c2ccccc2)cc1 was read as Tau fibril ThT 0.6%, Tau fluor cs -0.8%, Lamin A splicing 0.0%[46 µM], Tau FP inhib -3.9%, KDM4E inh inconclusive and CBFb RUNX1 block -4.0%.
Screening Cc1cc(N2CCN(C)CC2)nc2ccc(NC(=O)Nc3ccc(Cl)cc3)cc12 returned Tau fibril ThT 12.6µM*, Tau fluor cs 10µM*[quencher], Lamin A splicing -10.5%[46 µM] and Tau FP inhib -13.5%.
`COC(=O)c1cc2c(C)c(C)c3ccccn3c-2c1C(=O)OC` gave Tau fibril ThT inconclusive, Tau fluor cs -17.2%, Lamin A splicing 3.5%, Tau FP inhib 0.8%, KDM4E inh -3.7% and CBFb RUNX1 block -11.1%.
For Cc1onc(-c2ccccc2Cl)c1C(=O)Nc1sc2c(c1C#N)CCC2 the results were Tau fibril ThT 28.2µM*, Tau fluor cs inconclusive, Lamin A splicing -17.7%, Tau FP inhib inconclusive, KDM4E inh 4.3% and CBFb RUNX1 block 5.3%.
For Nc1nn(-c2ccccc2)c(N)c1N=Nc1ccccc1F the results were Tau fibril ThT 4.47µM*, Tau fluor cs inconclusive, Lamin A splicing inconclusive, Tau FP inhib 5.5%, KDM4E inh 10.8% and CBFb RUNX1 block -27.9%.
`O=C1NC(=Nc2ccc(Cl)cc2)/C(=C/c2ccco2)S1` gave Tau fibril ThT inconclusive, Tau fluor cs -27.9%, Lamin A splicing inconclusive, Tau FP inhib -4.5%, KDM4E inh inconclusive and CBFb RUNX1 block inconclusive.
For CCCN(CCC)C(=O)Cn1c(=O)n(-c2cccc(OC)c2)c(=O)c2c(C)c(C(=O)N(C)C)sc21 the results were Tau fibril ThT 1.5%, Tau fluor cs 2.1%, Lamin A splicing inconclusive and Tau FP inhib -4.2%.
CCN(CC)S(=O)(=O)c1ccc2c(c1)N(CC(=O)N1CCN(c3ccc(F)cc3)CC1)C(=O)CO2 was read as Tau fibril ThT -4.8%, Tau fluor cs -13.9%, Lamin A splicing -6.1%[46 µM] and Tau FP inhib -2.3%.
For CC1=C(C#N)C(=O)N(C2CCS(=O)(=O)C2)C(=O)/C1=C\c1ccc(C)o1 (stereo unspecified) the results were Tau fibril ThT 22.4µM*, Tau fluor cs inconclusive, Tau FP inhib inconclusive, KDM4E inh inconclusive and CBFb RUNX1 block inconclusive.
CNc1sc(C(=O)c2ccc(F)cc2)c(N)c1-c1nc2ccccc2s1 was read as Tau fibril ThT 15.8µM*, Tau fluor cs inconclusive, Lamin A splicing inconclusive, Tau FP inhib -0.7%, KDM4E inh -1.1% and CBFb RUNX1 block inconclusive.
`N#CSCC(=O)c1cccc2ccccc12` gave Tau fibril ThT 25.1µM*, Tau fluor cs -12.1%, Lamin A splicing -8.6%, Tau FP inhib inconclusive, KDM4E inh 1.6% and CBFb RUNX1 block -6.2%.
Screening CCCOC(=O)c1c(NC(=O)c2cc3ccccc3c(=O)o2)sc2c1CCC(C)C2 (stereo unspecified) returned Tau fibril ThT -11.0%, Tau fluor cs 0.0% and Tau FP inhib -6.3%.
`O=C(O)c1cc(C(=O)O)c(C(=O)N(Cc2cccc(Oc3ccccc3)c2)[C@H]2CCCc3ccccc32)cc1C(=O)O` gave CBFb RUNX1 block 8.1%.
CC1=NN(c2ccccc2)C(=O)/C1=C/c1c(O)n(-c2ccc(F)c(Cl)c2)[nH]c1=O was read as Tau fibril ThT 5.01µM*, Tau fluor cs inconclusive, Lamin A splicing inconclusive, Tau FP inhib inconclusive, KDM4E inh -15.3% and CBFb RUNX1 block -24.9%.
CN(C)/C=C1/Sc2ccccc2C1=O was read as Tau fibril ThT inconclusive, Tau fluor cs -5.5%, Lamin A splicing inconclusive, Tau FP inhib 2.0%, KDM4E inh inconclusive and CBFb RUNX1 block -2.9%.
For Nc1nc(=S)c2ncn(C3OC(CO)C(O)C3O)c2[nH]1 (stereo unspecified) the results were Tau fibril ThT 11.2µM*, Tau fluor cs inconclusive, Lamin A splicing -19.6%[46 µM], Tau FP inhib inconclusive, KDM4E inh inconclusive and CBFb RUNX1 block inconclusive.
For O=[N+]([O-])c1cn(Cc2ccc(Cl)cc2)cn1 the results were Tau fibril ThT -2.4%, Tau fluor cs -0.2%, Lamin A splicing 9.2%, Tau FP inhib 3.6%, KDM4E inh 6.8% and CBFb RUNX1 block 5.7%.
For Cc1ccc(C)n1-c1ccc(N2CCOCC2)nc1 the results were Tau fibril ThT 12.6µM*, Tau fluor cs -29.1%, Lamin A splicing inconclusive, Tau FP inhib -13.0%, KDM4E inh inconclusive and CBFb RUNX1 block -12.5%.
O=C(NNC(=S)Nc1ccc(Cl)cc1Cl)c1ccc(N2CCOCC2)c([N+](=O)[O-])c1 was read as Tau fibril ThT 5.01µM*, Tau fluor cs inconclusive, Lamin A splicing inconclusive, Tau FP inhib inconclusive, KDM4E inh 3.2% and CBFb RUNX1 block 9.3%.
For O=[N+]([O-])c1cccc(S(=O)(=O)Nc2nc3ccccc3nc2Nc2cccc(S(=O)(=O)N3CCCCC3)c2)c1 the results were Tau fibril ThT 15.8µM*, Tau fluor cs inconclusive, Lamin A splicing inconclusive, Tau FP inhib -8.5%, KDM4E inh -16.5% and CBFb RUNX1 block 3.6%.
`CC(=O)n1cc(N(C(=O)CCl)c2ccc(Cl)cc2)c2ccccc21` gave Tau fibril ThT 28.2µM*, Tau fluor cs -18.7%, Tau FP inhib -6.7%, KDM4E inh inconclusive and CBFb RUNX1 block 3.1%.
For CC1CCN(S(=O)(=O)c2ccc(NC(=O)Cn3nnc(-c4ccccc4)n3)cc2)CC1 the results were Tau fibril ThT 11.5%, Tau fluor cs inconclusive, Lamin A splicing 20.4%, Tau FP inhib inconclusive, KDM4E inh 2.8% and CBFb RUNX1 block 0.4%.
Cc1ccc2c(Cl)cc(Cl)c(OCC(=O)NCc3ccco3)c2n1 was read as Tau fibril ThT inconclusive, Tau fluor cs -29.8%, Lamin A splicing 2.5%, Tau FP inhib inconclusive and KDM4E inh 25.1µM*.
For CC(C)Cn1cc(NC(=O)N2CCN(c3cccc(Cl)c3)CC2)c2ccccc2c1=O the results were Tau fibril ThT inconclusive, Tau fluor cs -15.3%, Lamin A splicing -6.3%[46 µM] and Tau FP inhib -1.9%.
